Nine compounds from PubChem BioAssay (NCATS) can be followed below.

Values joined by “and” are separate entries in the source; they are usually repeats but may differ in a detail not shown here. Identical values can stand only once. Records with an inconclusive call do not appear. Active and inactive are the calls of the source. Unless noted, the call rests on the fitted dose curve; in most records, active means well fitted curve in the direction sought with a large enough effect; inconclusive means small, poorly fitted or top-dose-only effect, or another doubt; inactive means no such curve, though single readings can be large; an effect the other way counts as inactive or inconclusive.

Test [1] has as its target alpha-glucosidase (Oryza sativa, rice) (UniProt Q653V4). The test is described as follows: Counterscreen for Glucocerebrosidase Inhibitors: qHTS Assay for Rice alpha-Glucosidase at pH 5.0 (AID 997).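 Further: 0% = full activity with enzyme and -100% = basal without enzyme.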 The gist of the method:
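Rice alpha-glucosidase (4 nM final) with 400 uM 4-methylumbelliferyl-alpha-D-glucopyranoside in citrate buffer pH 5.0, 20 min at room temperature, stopped at pH 10; fluorescence 365/440 nm, compounds 0.7 nM–77 uM, AC50 from Hill fits.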
(In general: The purpose of a counterscreen is to sort out artefacts and off-target activity.)

Test [2] can be described thus: qHTS Assay for Lipid Storage Modulators (AID 1519; calls by dose curve; on activity change, negative = inhibition: on the % scale 0 is the no-effect control and ±100 the full control effect). Conditions: Drosophila S3 cells, BODIPY lipid droplet/cell ratio, laser cytometry, cells loaded with oleic acid; for activity change, negative = inhibition: at 57.5 µM (top of the series). The gist of the method: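 Cells seeded at 5,000 per well were treated with compounds over a concentration series and loaded with oleic acid (400 uM, as added). Lipid droplet fluorescence (488 nm excitation, 500-530 nm channel) was read by laser-scanning cytometry and normalized to 20 uM Triacsin C.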

Test [3] addresses DNA repair nuclease/redox regulator APEX1 (Homo sapiens) (UniProt P27695). The test is described as follows: qHTS Validation Assay for Inhibitors of the Human Apurinic/apyrimidinic Endonuclease 1 (APE1) (AID 1705;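 further: TAMRA fluorescence gain over two minutes as APE1 cuts a quenched THF abasic duplex; on the % scale 0 is the no-effect control and ±100 the full control effect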). In short, it runs like this: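 Read-out: TAMRA fluorescence (525 nm ex, 598 nm em) from cleavage of a quenched THF abasic-site duplex, 50 nM final; activity taken as intensity change between third and first of three reads 60 s apart.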
(qHTS replaces the single test concentration by a dilution series.)

A short description of test [4]: Counterscreen for APE1 Inhibitors: Fluorescent Dye Displacement Validation Assay (AID 1707).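 Further: plate controls were ThO with dsDNA and no compound for no effect and ThO without dsDNA for full effect.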 The gist of the method:
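ThO 250 nM + dsDNA 50 nM (THF abasic site, 5'-TAMRA), Tris-HCl pH7.5/50mM NaCl/2 mM MgCl2/0.01% Tween-20; compounds pin-transferred; ex 480/em 540 nm endpoint. Neutral = no compound; no-DNA ThO wells = negative control.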

The target in test [5] is Endonuclease 4 (Escherichia coli (strain K12)) (UniProt P0A6C1). The test is described as follows: Counterscreen for APE1 Inhibitors: qHTS Validation Assay for Inhibitors of Endonuclease IV (AID 1708). Further: on the % scale 0 is the no-effect control and ±100 the full control effect. In short, it runs like this:
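Concentration-response counterscreen run identically to the APE1 assay: 15 min room-temperature preincubation of 2 nM enzyme with compound, reaction started with 50 nM quenched abasic DNA, progress taken from kinetic fluorescence.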

Test [6] is described as follows: qHTS for differential inhibitors of proliferation of Plasmodium falciparum line 7G8 (AID 1815).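 Further: parasite growth measured after three days of incubation.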 Further: potency means the concentration at half of the fitted maximal effect.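 On activity change, negative = inhibition: plate controls were vehicle wells for no effect and reference inhibitor wells for full effect.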
A short description of test [7]: qHTS for differential inhibitors of proliferation of Plasmodium falciparum line GB4 (AID 1816).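 Further: parasite growth measured after 72 h incubation.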 Further: potency means the concentration at half of the fitted maximal effect.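 On activity change, negative = inhibition: 0% = vehicle DMSO and -100% = reference inhibitor.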 Conditions: Potency: Plasmodium falciparum GB4 proliferation inhibition.
Test [8] in a line: qHTS for differential inhibitors of proliferation of Plasmodium falciparum line 3D7 (AID 1876). Further: potency means the concentration at half of the fitted maximal effect.
The nature of test [9]: qHTS for differential inhibitors of proliferation of Plasmodium falciparum line D10 (AID 1877).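 Further: parasites grown with compound for 72 h before DNA staining.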 Further: potency means the concentration at half of the fitted maximal effect.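 On activity change, negative = inhibition: plate controls were vehicle wells for no effect and reference inhibitor wells for full effect.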
The nature of test [10]: qHTS for differential inhibitors of proliferation of Plasmodium falciparum line Dd2 (AID 1882).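 Further: plate controls were DMSO vehicle for no effect and 0.29 µM artemisinin for full effect; nearly all actives have a fitted effect of over 65% in size.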 Conditions: Potency: Plasmodium falciparum Dd2 proliferation inhibition. In short, it runs like this:
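Dd2-infected erythrocytes (0.3% parasitemia, 2.5% hematocrit final) incubated with compound 72 h at 37 C, 5% CO2; lysed with saponin/Triton buffer containing SYBR Green I, incubated overnight in the dark, then read by fluorescence (485/535 nm). Normalized to 0.29 uM artemisinin and DMSO.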

Test [11] in a line: qHTS for differential inhibitors of proliferation of Plasmodium falciparum line W2 (AID 1883).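 Further: parasites grown with compound for 72 h before lysis and staining.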 Further: potency means the concentration at half of the fitted maximal effect.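 On activity change, negative = inhibition: 0% = vehicle wells and -100% = control inhibitor wells.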 Conditions: Potency: Plasmodium falciparum W2 proliferation inhibition.
Test [12] in a line: qHTS for differential inhibitors of proliferation of Plasmodium falciparum line HB3 (AID 1886).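 Further: parasites grown with compound for 72 h before SYBR Green readout.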 Further: potency means the concentration at half of the fitted maximal effect.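 On activity change, negative = inhibition: plate controls were vehicle for no effect and reference inhibitor for full effect.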 To be noted: Potency: Plasmodium falciparum HB3 proliferation inhibition.
The target in test [13] is Ferritin light chain (Equus caballus) (UniProt P02791). The test is described as follows: qHTS Validation Assay for Identification of Novel General Anesthetics (AID 2323). Further: on the % scale 0 is the no-effect control and ±100 the full control effect. In short, it runs like this: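 10 uM horse-spleen apoferritin + 1-AMA (50% saturated, PBS); cpd pin-transferred, 10 min RT. Ex 380/Em 535 nm endpoint. Activity normalized between free 1-AMA and 1-AMA/apoferritin; 4-parameter Hill fit of concentration-response.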

Test [14] addresses ATP-dependent DNA helicase Q1 (Homo sapiens) (UniProt P46063). The test is described as follows: qHTS Validation Assay for Inhibitors of RecQ-Like Dna Helicase 1 (RECQ1) (AID 2353).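 Further: plate controls were DMSO vehicle for no effect and enzyme-free control for full effect.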 The gist of the method:
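50 nM RECQ1T1 preincubated 15 min with compound in Tris pH 8.0 buffer with MgCl2, DTT, Tween-20 and 2.5 ug/ml poly(dI-dC); started with 200 nM TAMRA/BHQ-2 forked duplex and 2 mM ATP. Unwinding read as fluorescence (525/598 nm), two reads 2 h apart.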

Test [15] in a line: Cytometric Cell-Based qHTS for Inhibitors of the mTORC1 Signaling Pathway in MEF (Tsc2-/-, p53-/-) Cells (AID 2660).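 Further: percent of cells above a phospho-rpS6 to PI ratio cutoff in each well; plate controls were DMSO for no effect and rapamycin for full effect.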 In short, it runs like this:
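Percent of cells positive for normalized phospho-S6 staining is reported, with the cutoff set from rapamycin (7.5 nM) versus DMSO wells. Tsc2-/-, p53-/- MEFs received compound for 24 hrs.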

The nature of test [16]: High Content Imaging Cell-Based qHTS for Inhibitors of the mTORC1 Signaling Pathway in MEF (Tsc2-/-, p53-/-) Cells (AID 2666).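 Further: percent of cells scored positive for phospho-rpS6 Ser235/236 immunostaining by imaging.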 Conditions: at 38.3 µM (top of the series). In short, it runs like this:
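Read-out: % positive cells per well, with thresholds from highest- and lowest-signal wells, based on phospho-rpS6 (Ser235/236) intensity normalized to Hoechst nuclear stain. Cells: Tsc2-/-, p53-/- MEFs carrying empty vector; compound 24 hrs, 37 degree Celsius.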

Test [17] deals with RecQ-like DNA helicase BLM (Homo sapiens) (UniProt P54132). The test is described as follows: qHTS Validation Assay for Inhibitors of Bloom's syndrome helicase (BLM) (AID 2364). Further: potency means the concentration at half of the fitted maximal effect.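 On activity change, negative = inhibition: plate controls were DMSO vehicle for no effect and enzyme-free control for full effect.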 In short, it runs like this: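 BLM 50 nM in 25 mM Tris-HCl pH 8.0, 5 mM NaCl, 2 mM MgCl2, 1 mM DTT, 0.01% Tween-20, 2.5 ug/ml poly(dI-dC); 15 min cpd preinc, RT. Start: 200 nM forked DNA + 2 mM ATP (final). TAMRA read, 2 reads 2 h apart.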

[18] abbreviates: measured here: cell count channel max response.
Where [19] appears, read: measured here: lipid channel max response.

Ferritin light chain (Equus caballus), sequence (P02791 2-175 limits assumed): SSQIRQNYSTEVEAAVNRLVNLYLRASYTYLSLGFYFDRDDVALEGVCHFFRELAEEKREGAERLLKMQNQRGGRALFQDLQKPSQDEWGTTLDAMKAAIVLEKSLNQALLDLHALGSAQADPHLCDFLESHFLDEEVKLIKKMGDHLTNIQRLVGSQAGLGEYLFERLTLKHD
RecQ-like DNA helicase BLM (Homo sapiens), sequence (P54132 whole entry, looked up): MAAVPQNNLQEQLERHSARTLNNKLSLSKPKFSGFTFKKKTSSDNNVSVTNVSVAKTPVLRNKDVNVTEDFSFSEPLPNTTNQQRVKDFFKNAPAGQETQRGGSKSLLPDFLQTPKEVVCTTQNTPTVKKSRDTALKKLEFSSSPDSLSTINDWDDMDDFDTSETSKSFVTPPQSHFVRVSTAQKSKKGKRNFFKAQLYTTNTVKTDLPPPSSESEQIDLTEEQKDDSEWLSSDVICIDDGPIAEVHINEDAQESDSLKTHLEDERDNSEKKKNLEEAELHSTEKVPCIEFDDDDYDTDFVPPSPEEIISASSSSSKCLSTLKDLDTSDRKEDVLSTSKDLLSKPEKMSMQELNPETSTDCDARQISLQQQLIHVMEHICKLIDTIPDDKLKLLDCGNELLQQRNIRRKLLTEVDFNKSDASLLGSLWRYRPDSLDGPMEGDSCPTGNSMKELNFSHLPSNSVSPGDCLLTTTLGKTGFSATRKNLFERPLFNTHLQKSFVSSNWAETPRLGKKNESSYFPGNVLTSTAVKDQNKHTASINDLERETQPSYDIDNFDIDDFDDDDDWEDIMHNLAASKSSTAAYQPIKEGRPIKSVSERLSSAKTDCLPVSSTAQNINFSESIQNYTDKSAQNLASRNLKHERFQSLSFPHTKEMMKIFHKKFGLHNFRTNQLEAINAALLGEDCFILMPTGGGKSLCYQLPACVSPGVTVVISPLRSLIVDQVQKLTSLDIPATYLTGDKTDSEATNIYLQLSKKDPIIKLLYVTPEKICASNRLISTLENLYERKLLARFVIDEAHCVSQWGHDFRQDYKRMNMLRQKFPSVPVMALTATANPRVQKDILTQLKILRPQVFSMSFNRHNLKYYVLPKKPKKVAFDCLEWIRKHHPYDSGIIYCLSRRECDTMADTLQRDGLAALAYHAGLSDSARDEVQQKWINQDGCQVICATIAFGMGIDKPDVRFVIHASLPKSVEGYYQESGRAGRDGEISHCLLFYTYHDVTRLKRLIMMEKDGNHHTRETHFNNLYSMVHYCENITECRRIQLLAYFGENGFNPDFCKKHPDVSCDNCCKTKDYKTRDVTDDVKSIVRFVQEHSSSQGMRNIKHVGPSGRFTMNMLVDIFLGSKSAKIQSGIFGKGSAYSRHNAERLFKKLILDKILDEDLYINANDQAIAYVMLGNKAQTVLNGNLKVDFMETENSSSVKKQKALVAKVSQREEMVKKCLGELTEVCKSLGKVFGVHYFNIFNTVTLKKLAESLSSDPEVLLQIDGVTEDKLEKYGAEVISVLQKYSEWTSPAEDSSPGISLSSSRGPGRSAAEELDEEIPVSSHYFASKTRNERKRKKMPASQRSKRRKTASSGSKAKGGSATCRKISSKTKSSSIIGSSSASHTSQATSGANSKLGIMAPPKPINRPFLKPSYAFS
DNA repair nuclease/redox regulator APEX1 (Homo sapiens), sequence (P27695 whole entry, looked up): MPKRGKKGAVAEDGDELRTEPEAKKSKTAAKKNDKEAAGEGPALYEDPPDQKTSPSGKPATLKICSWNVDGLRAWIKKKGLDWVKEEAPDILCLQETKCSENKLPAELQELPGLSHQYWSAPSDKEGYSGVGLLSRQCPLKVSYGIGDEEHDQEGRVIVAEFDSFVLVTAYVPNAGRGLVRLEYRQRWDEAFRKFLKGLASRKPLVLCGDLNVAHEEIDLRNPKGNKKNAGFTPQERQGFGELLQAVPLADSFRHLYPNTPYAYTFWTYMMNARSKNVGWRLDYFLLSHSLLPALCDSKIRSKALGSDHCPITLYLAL
ATP-dependent DNA helicase Q1 (Homo sapiens), sequence (P46063 whole entry, looked up): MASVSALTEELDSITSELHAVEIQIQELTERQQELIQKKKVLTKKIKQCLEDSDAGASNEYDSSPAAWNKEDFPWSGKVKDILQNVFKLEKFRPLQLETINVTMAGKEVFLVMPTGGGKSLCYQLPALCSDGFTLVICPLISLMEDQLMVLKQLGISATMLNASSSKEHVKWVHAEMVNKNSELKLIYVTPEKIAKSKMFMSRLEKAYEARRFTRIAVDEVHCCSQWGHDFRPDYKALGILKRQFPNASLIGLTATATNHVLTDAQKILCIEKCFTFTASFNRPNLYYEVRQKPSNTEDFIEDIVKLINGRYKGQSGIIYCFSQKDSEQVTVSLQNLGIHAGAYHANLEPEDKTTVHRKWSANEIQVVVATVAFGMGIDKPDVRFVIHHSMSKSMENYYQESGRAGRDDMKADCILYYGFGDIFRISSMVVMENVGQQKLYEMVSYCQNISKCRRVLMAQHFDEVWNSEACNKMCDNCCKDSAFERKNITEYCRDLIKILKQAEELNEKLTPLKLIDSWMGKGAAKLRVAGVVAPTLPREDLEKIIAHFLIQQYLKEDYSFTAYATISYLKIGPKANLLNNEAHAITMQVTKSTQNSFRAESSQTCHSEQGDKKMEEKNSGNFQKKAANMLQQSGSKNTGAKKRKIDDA

Take `O=c1[nH]cnc2[nH]ncc12`: the result in test [1], in test [3], in test [4], in test [5], in test [13] and in [14] was inactive. For the same compound, the compound was called inactive in test [15] and in test [16]. In test [2], the activity change, negative = inhibition was 3.88% (inactive) and -0.195% (inactive). In addition, the max response in test [2] (setting [18]) is 3.2% and 58%; in test [2] (setting [19]) it was 12.9% and 60.4%. The Potency entry in test [6], in [7], in test [8], in test [9], in test [10] and in test [11] was “inactive” throughout. Also, the Potency result in test [12] is “inactive”.

With `OC(CCN1CCCCC1)(c1ccccc1)C1CC2C=CC1C2` (configuration not stated), the compound was classed as inactive in test [15] and in test [16].

Consider `c1ccc([C@H]2CN3CCSC3=N2)cc1`, for which the activity change, negative = inhibition in [2] is 0.161% (inactive). For the same compound, the max response in test [2] (setting [18]) amounted to 21.4%; in test [2] (setting [19]), 20.7%. Also, the result in test [3], in test [4], in test [5], in test [14], in [15] and in [16] was inactive. The Potency result in [6], in test [8], in test [9], in test [10] and in test [12] was “inactive” in each case.

In the case of `O=C1CCc2cc(OCCCCc3nnnn3C3CCCCC3)ccc2N1`, the outcome in test [1], in test [3], in [4], in test [13], in test [14] and in test [15] was inactive. In addition, the compound was called inactive in test [16]. In addition, the activity change, negative = inhibition in [2] was -9.74% (inactive). Also, the values for the max response in [2] (setting [18]) and in test [2] (setting [19]) were -20.7% and -27.2%, respectively. Moreover, the Potency in [6] was 14.1 µM (active). In addition, the Potency result in test [10] is “inactive”.

Take `CCn1cc(C(=O)O)c(=O)c2cc(F)c(N3CCNC(C)C3)c(F)c21` (configuration not stated): the activity change, negative = inhibition in test [2] is 5.34% (inactive). Also, the max response in test [2] (setting [18]) was 16.3%; in test [2] (setting [19]) it was 26.1%. The compound was called inactive in test [3], in test [4], in test [13], in test [14], in test [15] and in [16]. The Potency in test [8] is 11.2 µM (active); in [11], 10 µM (active). The Potency entry in [17] is “inactive”.

As for `Cc1cccc(-c2[nH]c(C(C)(C)C)nc2-c2ccc3nccnc3c2)n1`, the call in test [15] and in [16] was inactive.

As to `CC(C)NCC(O)COc1ccc(COCCOC(C)C)cc1` (configuration not stated), the outcome in test [1], in test [4], in test [5], in test [13], in test [14] and in test [15] was inactive. Besides, the compound was classed as inactive in test [16]. The Potency result in [8], in [9], in test [10], in [12] and in [17] was “inactive” in each case.

In the case of `Oc1ccc(C2CNCCc3c2cc(O)c(O)c3Cl)cc1` (configuration not stated), the result in [3], in [4], in test [5], in test [15] and in test [16] was inactive. Also, the Potency in test [7] is 10 µM (active); in [8], 10 µM (active); in test [9], 11.2 µM (active); in test [11] it was 10 µM (active); in [12] it was 11.2 µM (active); in test [17], 35.5 µM (active). Besides, the Potency result in [10] was “inactive”.

As for `Cc1ccccc1C(OCCN(C)C)c1ccccc1` (configuration not stated), in test [2], the activity change, negative = inhibition was -0.936% (inactive). Also, the max response in test [2] (setting [18]) was -31.3%; in test [2] (setting [19]) it was -33.7%. Moreover, the outcome in test [3], in [4], in test [5], in test [13], in test [14] and in [15] was inactive. For the same compound, the compound was called inactive in test [16]. The Potency in test [6] is 3.98 µM (active); in [11], 0.708 µM (active). Also, the Potency entry in test [9] is “inactive”.
